Consider 15 molecules from PubChem BioAssay (EPA / NIEHS).

Records with an inconclusive call do not appear. Active and inactive are the calls of the source. The calls were made as follows: active = hit-call score of the fitted dose curve at least 0.9, where 1 is the maximum; inconclusive = response in the unintended direction; inactive = score below 0.9.

The assay can be described thus: ACEA_AR_antagonist_AUC_viability: ACEA Biosciences xCELLigence Real-Time Cell Analysis on Androgen Receptor Antagonism for Viability (AID 2283776).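 Also: 22Rv1 human prostate cancer cells growing on impedance electrode plates; hits lower the growth signal relative to DMSO meaning cytotoxicity.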 In short, it runs like this: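 Impedance read-out (RT-CES): area under growth curve at 80 h post-dose, loss of signal scored vs DMSO baseline. 22Rv1 cells; 8-pt 1:4 series, top 100 uM final, ≤0.5% DMSO; biological duplicate.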
One may read the AC50 as the concentration at which the activity in the assay is half-maximal. For the molecule `Clc1ccc(COC(Cn2ccnc2)c2ccc(Cl)cc2Cl)cc1` (stereo not given), the half-maximal activity concentration (AC50) is 7.1 µM (active).

Take `CC(C)C1CCC(Cc2ccc(Cl)cc2)C1(O)Cn1cncn1` (stereo not given): the AC50 is 4.94 µM (active).

Regarding `CC(C)(OO)c1ccccc1`, the molecule was classed as inactive.

For `O=c1[nH]c(=O)[nH]c(=O)[nH]1`, the molecule was classed as inactive.

As to `CC(=O)[O][Hg][c]1ccccc1`, the AC50 was 1.63 µM (active).

As to `Clc1ccc(C2(Cn3cncn3)CC(Br)CO2)c(Cl)c1` (stereo not given), the outcome was inactive.

For `O=C/C=C/c1ccccc1`, the molecule was classed as inactive.

For the molecule `CC(=O)C=C(C)C`, the result was inactive.

As to `CCCCCCCCSC(=O)Oc1cc(Cl)nnc1-c1ccccc1`, the outcome was inactive.

Regarding `O=C1C(Cl)=C(Cl)C(=O)c2ccccc21`, the result was inactive.

Regarding `Cc1ccccc1C(=O)Nc1cccc(OC(C)C)c1`, the molecule was called inactive.

For the molecule `O=C(Cc1ccccc1)c1ccccc1`, the outcome was inactive.

Regarding `Cn1sc(Cl)cc1=O`, the half-maximal activity concentration (AC50) is 80.7 µM (active).

As for `C=C(C)C#N`, the outcome was inactive.

On to `O=C1C2(Cl)C3(Cl)C4(Cl)C(Cl)(Cl)C5(Cl)C3(Cl)C1(Cl)C5(Cl)C24Cl` (stereo not given), for which the half-maximal activity concentration (AC50) was 7.14 µM (active).
